Source: PubChem BioAssay (NCI)
This is part of a sample that, as a whole, favours compounds with a hit. Of some 79,000 tested, about 15% had one in any assay. Values without a mark were called inactive. Active and inactive are the calls of the source. Cut-off read from the data, not from the text of the source: active = growth inhibition above about 70%; inactive = the rest.

Tests used:
[1] = NCI Yeast Anticancer Drug Screen. Data for the rad52 strain (AID 147);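 note: 0% = growth of vehicle-treated control cultures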; details: S. cerevisiae rad52 mutant growth inhibition, hits give high values
In short: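 Yeast strain carrying a DNA damage repair alteration was exposed to test compounds. Growth inhibition was measured relative to vehicle-treated controls.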

[2] = NCI Yeast Anticancer Drug Screen. Data for the wt1 strain (AID 149);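 note: 0% = growth of vehicle-treated wt1 cultures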; details: S. cerevisiae wt1 strain (SPY 50644) growth inhibition, hits give high values
In short: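 Readout: yeast growth inhibition, normalised to vehicle controls, in the wt1 strain exposed to test compounds.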

[3] = NCI Yeast Anticancer Drug Screen. Data for the rad50EPP+ strain (AID 151);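 note: 0% = growth of vehicle-treated control cultures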; details: S. cerevisiae rad50 mutant strain, hits give high values
In short: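 Yeast strain carrying rad50 alteration (rad50EPP+) exposed to compounds; growth inhibition measured relative to vehicle-treated controls.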

[4] = NCI Yeast Anticancer Drug Screen. Data for the mgt1 strain (AID 153); details: S. cerevisiae mgt1 mutant growth inhibition, hits give high values
In short: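 Yeast mgt1 strain (DNA repair/cell-cycle alteration panel) exposed to compounds; growth inhibition measured relative to vehicle-treated controls.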

[5] = NCI Yeast Anticancer Drug Screen. Data for the rad50 strain (AID 155);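 note: 0% = growth of vehicle-only cultures of the same strain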; details: S. cerevisiae rad50 strain growth inhibition, hits give high values
In short: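 Compounds were tested on a yeast strain with an engineered DNA damage repair alteration; the reported value is growth inhibition normalised to vehicle treatment.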

[6] = NCI Yeast Anticancer Drug Screen. Data for the mec2-1 strain (AID 157); details: S. cerevisiae mec2-1 strain, hits give high values
In short: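 mec2-1 yeast strain, carrying an alteration in DNA damage repair or cell cycle control, was exposed to compounds; growth inhibition was measured relative to vehicle-treated controls.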

[7] = NCI Yeast Anticancer Drug Screen. Data for the rad14 strain (AID 159);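 note: 0% = growth of vehicle-treated control cultures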; details: S. cerevisiae rad14 strain growth inhibition, hits give high values
In short: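 Compound-treated yeast with a defined DNA-repair lesion; growth inhibition normalised to vehicle-treated cultures.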

[8] = NCI Yeast Anticancer Drug Screen. Data for the sgs1 mgt1 strain (AID 161);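 note: 0% = growth of cultures given vehicle only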; details: S. cerevisiae sgs1 mgt1 strain, hits give high values
In short: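 This yeast growth screen uses a strain with defined DNA-repair lesions; compound-treated growth is compared with vehicle-treated growth.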

[9] = NCI Yeast Anticancer Drug Screen. Data for the CLN2oe strain (AID 163);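 note: 0% = growth of vehicle-only control cultures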; details: S. cerevisiae CLN2oe strain, hits give high values
In short: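 Yeast cells carrying a defined cell-cycle control alteration were exposed to test compounds. Growth inhibition was scored against vehicle-treated control cultures.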

[10] = NCI Yeast Anticancer Drug Screen. Data for the cln2 rad14 strain (AID 165);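 note: 0% = growth equal to vehicle treated cultures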; details: S. cerevisiae cln2 rad14 strain, hits give high values
In short: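 Yeast carrying cln2 and rad14 alterations (cell cycle control and DNA damage repair) were exposed to compounds. Growth inhibition was measured against vehicle-treated controls.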

[11] = NCI Yeast Anticancer Drug Screen. Data for the bub3 strain (AID 167); details: S. cerevisiae bub3 mutant strain, hits give high values
In short: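 Growth of a checkpoint-deficient yeast mutant is measured after compound exposure. Values represent inhibition relative to vehicle.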

[12] = NCI Yeast Anticancer Drug Screen. Data for the wt2 strain (AID 169);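 note: 0% = growth of vehicle-treated yeast cultures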; details: S. cerevisiae wt2 strain growth inhibition, hits give high values
In short: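 Yeast cells were exposed to test compounds, and growth inhibition was measured relative to vehicle-treated controls.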

[13] = NCI Yeast Anticancer Drug Screen. Data for the mlh1 strain (AID 171);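 note: 0% = growth of vehicle-treated control cultures of the same strain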; details: S. cerevisiae mlh1 strain growth inhibition, hits give high values
In short: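 Yeast carrying a defined genetic alteration in DNA damage repair or cell cycle control were exposed to test compounds. Growth inhibition was measured relative to vehicle-treated controls.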

[14] = NCI Yeast Anticancer Drug Screen. Data for the sgs1 strain (AID 173);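 note: 0% = growth of vehicle-only control cultures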; details: S. cerevisiae sgs1 mutant, hits give high values
In short: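 Yeast mutant strains carrying defined defects in DNA damage repair or cell cycle control were exposed to test compounds. Growth inhibition was scored against vehicle-treated controls.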

[15] = NCI Yeast Anticancer Drug Screen. Data for the mlh1 rad18 strain (AID 175); details: S. cerevisiae mlh1 rad18 strain growth inhibition, hits give high values
In short: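 Growth inhibition of the yeast strain was measured after compound exposure and expressed relative to vehicle-treated controls. The strain carries defined defects in DNA damage repair.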

[16] = NCI Yeast Anticancer Drug Screen. Data for the rad18 strain (AID 177); details: S. cerevisiae rad18 mutant growth inhibition, hits give high values
In short: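 Yeast carrying a defined DNA damage repair alteration were exposed to compounds. Growth inhibition was expressed relative to vehicle-treated controls.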

[17] = at 5.0 µM (retest, dose inferred, filed as 0.5)
[18] = at 50.0 µM (retest, dose inferred, filed as 5.0)

## Cn1cc(NC(=O)c2cc(NC(=O)CN=C(N)N)cn2C)cc1C(=O)NCCC(=N)N
[1]; at 1.2 µM
  growth inhibition: 21%
[1]; at 3.7 µM
  growth inhibition: 7%
[1]; at 11.0 µM
  growth inhibition: 56%
[1]; at 33.0 µM
  growth inhibition: 97% (active)
[1]; at 100.0 µM
  growth inhibition: 98% (active)
[2]; at 1.2 µM
  growth inhibition: 17%
[2]; at 3.7 µM
  growth inhibition: 26%
[2]; at 11.0 µM
  growth inhibition: 24%
[2]; at 33.0 µM
  growth inhibition: 85% (active)
[2]; at 100.0 µM
  growth inhibition: 96% (active)
[3]; at 1.2 µM
  growth inhibition: 19%
[3]; at 3.7 µM
  growth inhibition: 1%
[3]; at 11.0 µM
  growth inhibition: 24%
[3]; at 33.0 µM
  growth inhibition: 73% (active)
[3]; at 100.0 µM
  growth inhibition: 96% (active)
[4]; at 1.2 µM
  growth inhibition: 1%
[4]; at 3.7 µM
  growth inhibition: 6%
[4]; at 11.0 µM
  growth inhibition: 5%
[4]; at 33.0 µM
  growth inhibition: 94% (active)
[4]; at 100.0 µM
  growth inhibition: 99% (active)
[5]; at 1.2 µM
  growth inhibition: 0%
[5]; at 3.7 µM
  growth inhibition: 4%
[5]; [17]
  growth inhibition: -30%
[5]; at 11.0 µM
  growth inhibition: 67%
[5]; at 33.0 µM
  growth inhibition: 97% (active)
[5]; [18]
  growth inhibition: 87% (active)
[5]; at 50.0 µM
  growth inhibition: 89.2% (active)
[5]; at 100.0 µM
  growth inhibition: 97% (active)
[6]; at 1.2 µM
  growth inhibition: 20%
[6]; at 3.7 µM
  growth inhibition: 18%
[6]; [17]
  growth inhibition: -11%
[6]; at 11.0 µM
  growth inhibition: 31%
[6]; at 33.0 µM
  growth inhibition: 95% (active)
[6]; [18]
  growth inhibition: 44%
[6]; at 50.0 µM
  growth inhibition: 87.5% (active)
[6]; at 100.0 µM
  growth inhibition: 99% (active)
[7]; at 1.2 µM
  growth inhibition: 18%
[7]; at 3.7 µM
  growth inhibition: -2%
[7]; at 11.0 µM
  growth inhibition: 35%
[7]; at 33.0 µM
  growth inhibition: 97% (active)
[7]; at 100.0 µM
  growth inhibition: 98% (active)
[8]; [17]
  growth inhibition: 7%
[8]; [18]
  growth inhibition: 11%
[8]; at 50.0 µM
  growth inhibition: 84.6% (active)
[9]; at 1.2 µM
  growth inhibition: -1%
[9]; at 3.7 µM
  growth inhibition: 0%
[9]; at 11.0 µM
  growth inhibition: 16%
[9]; at 33.0 µM
  growth inhibition: 96% (active)
[9]; at 100.0 µM
  growth inhibition: 97% (active)
[10]; [17]
  growth inhibition: -13%
[10]; [18]
  growth inhibition: 28%
[10]; at 50.0 µM
  growth inhibition: 68.5%
[11]; at 1.2 µM
  growth inhibition: 11%
[11]; at 3.7 µM
  growth inhibition: 18%
[11]; [17]
  growth inhibition: 6%
[11]; at 11.0 µM
  growth inhibition: 2%
[11]; at 33.0 µM
  growth inhibition: 93% (active)
[11]; [18]
  growth inhibition: 70% (active)
[11]; at 50.0 µM
  growth inhibition: 87.3% (active)
[11]; at 100.0 µM
  growth inhibition: 97% (active)
[12]; at 1.2 µM
  growth inhibition: 17%
[12]; at 3.7 µM
  growth inhibition: 13%
[12]; at 11.0 µM
  growth inhibition: 23%
[12]; at 33.0 µM
  growth inhibition: 95% (active)
[12]; at 100.0 µM
  growth inhibition: 97% (active)
[13]; at 1.2 µM
  growth inhibition: -8%
[13]; at 3.7 µM
  growth inhibition: -16%
[13]; at 11.0 µM
  growth inhibition: -7%
[13]; at 33.0 µM
  growth inhibition: 93% (active)
[13]; at 100.0 µM
  growth inhibition: 98% (active)
[14]; at 1.2 µM
  growth inhibition: 4%
[14]; at 3.7 µM
  growth inhibition: 6%
[14]; at 11.0 µM
  growth inhibition: 17%
[14]; at 33.0 µM
  growth inhibition: 93% (active)
[14]; at 100.0 µM
  growth inhibition: 96% (active)
[15]; [17]
  growth inhibition: -18%
[15]; [18]
  growth inhibition: 94% (active)
[15]; at 50.0 µM
  growth inhibition: 85.5% (active)
[16]; at 1.2 µM
  growth inhibition: -4%
[16]; at 3.7 µM
  growth inhibition: -18%
[16]; at 11.0 µM
  growth inhibition: 14%
[16]; at 33.0 µM
  growth inhibition: 95% (active)
[16]; at 100.0 µM
  growth inhibition: 97% (active)

## Br[Se]c1ccccn1
[1]; at 1.2 µM
  growth inhibition: 2%
[1]; at 3.7 µM
  growth inhibition: 53%
[1]; at 11.0 µM
  growth inhibition: 97% (active)
[1]; at 33.0 µM
  growth inhibition: 99% (active)
[1]; at 100.0 µM
  growth inhibition: 98% (active)
[2]; at 1.2 µM
  growth inhibition: 2%
[2]; at 3.7 µM
  growth inhibition: 10%
[2]; at 11.0 µM
  growth inhibition: 58%
[2]; at 33.0 µM
  growth inhibition: 99% (active)
[2]; at 100.0 µM
  growth inhibition: 99% (active)
[3]; at 1.2 µM
  growth inhibition: -9%
[3]; at 3.7 µM
  growth inhibition: 59%
[3]; at 11.0 µM
  growth inhibition: 98% (active)
[3]; at 33.0 µM
  growth inhibition: 99% (active)
[3]; at 100.0 µM
  growth inhibition: 98% (active)
[4]; at 1.2 µM
  growth inhibition: -3%
[4]; at 3.7 µM
  growth inhibition: 12%
[4]; at 11.0 µM
  growth inhibition: 79% (active)
[4]; at 33.0 µM
  growth inhibition: 99% (active)
[4]; at 100.0 µM
  growth inhibition: 99% (active)
[5]; at 1.2 µM
  growth inhibition: 5%
[5]; at 3.7 µM
  growth inhibition: 91% (active)
[5]; [17]
  growth inhibition: 44%
[5]; at 11.0 µM
  growth inhibition: 97% (active)
[5]; at 33.0 µM
  growth inhibition: 98% (active)
[5]; [18]
  growth inhibition: 99% (active)
[5]; at 50.0 µM
  growth inhibition: 99.5% (active)
[5]; at 100.0 µM
  growth inhibition: 98% (active)
[6]; at 1.2 µM
  growth inhibition: 0%
[6]; at 3.7 µM
  growth inhibition: 34%
[6]; [17]
  growth inhibition: 29%
[6]; at 11.0 µM
  growth inhibition: 89% (active)
[6]; at 33.0 µM
  growth inhibition: 99% (active)
[6]; [18]
  growth inhibition: 100% (active)
[6]; at 50.0 µM
  growth inhibition: 99.8% (active)
[6]; at 100.0 µM
  growth inhibition: 99% (active)
[7]; at 1.2 µM
  growth inhibition: 5%
[7]; at 3.7 µM
  growth inhibition: 36%
[7]; at 11.0 µM
  growth inhibition: 99% (active)
[7]; at 33.0 µM
  growth inhibition: 99% (active)
[7]; at 100.0 µM
  growth inhibition: 99% (active)
[8]; [17]
  growth inhibition: -5%
[8]; [18]
  growth inhibition: 99% (active)
[8]; at 50.0 µM
  growth inhibition: 99.6% (active)
[9]; at 1.2 µM
  growth inhibition: -11%
[9]; at 3.7 µM
  growth inhibition: 11%
[9]; at 11.0 µM
  growth inhibition: 62%
[9]; at 33.0 µM
  growth inhibition: 99% (active)
[9]; at 100.0 µM
  growth inhibition: 99% (active)
[10]; [17]
  growth inhibition: 9%
[10]; [18]
  growth inhibition: 99% (active)
[10]; at 50.0 µM
  growth inhibition: 98.3% (active)
[11]; at 1.2 µM
  growth inhibition: -2%
[11]; at 3.7 µM
  growth inhibition: 20%
[11]; [17]
  growth inhibition: 75% (active)
[11]; at 11.0 µM
  growth inhibition: 93% (active)
[11]; at 33.0 µM
  growth inhibition: 98% (active)
[11]; [18]
  growth inhibition: 100% (active)
[11]; at 50.0 µM
  growth inhibition: 99.7% (active)
[11]; at 100.0 µM
  growth inhibition: 98% (active)
[12]; at 1.2 µM
  growth inhibition: 1%
[12]; at 3.7 µM
  growth inhibition: 14%
[12]; at 11.0 µM
  growth inhibition: 80% (active)
[12]; at 33.0 µM
  growth inhibition: 99% (active)
[12]; at 100.0 µM
  growth inhibition: 99% (active)
[13]; at 1.2 µM
  growth inhibition: -1%
[13]; at 3.7 µM
  growth inhibition: 22%
[13]; at 11.0 µM
  growth inhibition: 84% (active)
[13]; at 33.0 µM
  growth inhibition: 99% (active)
[13]; at 100.0 µM
  growth inhibition: 99% (active)
[14]; at 1.2 µM
  growth inhibition: 0%
[14]; at 3.7 µM
  growth inhibition: 23%
[14]; at 11.0 µM
  growth inhibition: 83% (active)
[14]; at 33.0 µM
  growth inhibition: 99% (active)
[14]; at 100.0 µM
  growth inhibition: 99% (active)
[15]; [17]
  growth inhibition: 31%
[15]; [18]
  growth inhibition: 99% (active)
[15]; at 50.0 µM
  growth inhibition: 99.7% (active)
